Source: PubChem (National Center for Advancing Translational Sciences (NCATS))
This is a sample that favours compounds with a hit; in the whole collection about 7.4% have one here.
SMN2 splice enh: increases expression of the SMN2 splice variant; Potency, µM (doses to about 46.1 µM), for inactives: top-dose activity change, positive = activation, actives largely listed as activators; AID 1458; 210,000 compounds, 2.8% hits; HEK293 SMN2-luciferase splicing reporter, luminescence, 30-36 h; further: % of control where 0% means no effect; nearly all actives have a fitted effect of over 55% in size
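qHTS luciferase splicing reporter: luminescence rises when SMN2 exon 7 is included in transfected HEK293 cells. Compound exposure lasted 30-36 h at 37C, with 4.5 mM final sodium butyrate as control, followed by a ONE-Glo read.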
FLuc modulator: inhibits or activates purified firefly luciferase, miR-21 counter-screen; AID 588342; Potency, µM (titrated, usually from 57.5 µM), for the others: at the highest dose activity change, negative = inhibition, usual class: inhibitors; P08659; 360,000 compounds, 6.9% hits; purified FLuc, Km substrates, luminescence inhibition;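 further: plate controls were vehicle for no effect and reference inhibitor for full effect; nearly all actives have a fitted effect of over 55% in size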
Target sequence (P08659 whole entry, looked up): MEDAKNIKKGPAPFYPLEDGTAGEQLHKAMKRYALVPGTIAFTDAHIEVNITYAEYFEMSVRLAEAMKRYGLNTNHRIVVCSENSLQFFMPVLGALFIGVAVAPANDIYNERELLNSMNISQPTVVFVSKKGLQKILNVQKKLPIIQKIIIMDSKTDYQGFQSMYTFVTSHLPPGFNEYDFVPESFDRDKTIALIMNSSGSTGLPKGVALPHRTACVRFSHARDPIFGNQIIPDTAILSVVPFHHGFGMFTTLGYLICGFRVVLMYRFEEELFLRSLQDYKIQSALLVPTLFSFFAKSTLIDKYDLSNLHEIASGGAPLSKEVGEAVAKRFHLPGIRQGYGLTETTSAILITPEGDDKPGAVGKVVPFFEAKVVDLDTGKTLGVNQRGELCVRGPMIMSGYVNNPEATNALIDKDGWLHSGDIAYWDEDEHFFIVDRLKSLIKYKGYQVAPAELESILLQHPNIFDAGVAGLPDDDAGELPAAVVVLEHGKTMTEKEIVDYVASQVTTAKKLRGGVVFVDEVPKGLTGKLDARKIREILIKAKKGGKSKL
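Purified P. pyralis luciferase, 10 nM final, with Km-level 10 uM D-luciferin and 10 uM ATP in 50 mM Tris acetate pH 7.5, 10 mM Mg acetate, 0.01% Tween-20, 0.05% BSA; 6-point qHTS titration about 60 µM downward; luminescence read.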
NPC1 prom act: NPC1 promoter activation | Huh7 NPC1 promoter luciferase reporter, 24 h | Potency, µM (titrated, usually from 9.22 µM), for inactives: top-dose activation, usual class: activators | 320,000 compounds, 2.4% hits; further: % of control where 0% means no effect; nearly all actives have a fitted effect of over 60% in size
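Compounds in DMSO were transferred onto Huh7 NPC1-luciferase reporter cells pre-incubated 2 h; after 24 h at 37 °C, Amplite reagent was dispensed and luminescence recorded 10 min later.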
Rab9 promoter act: Rab9 promoter activation; AID 485297; Potency, µM (doses to about 9.22 µM), for inactives: at the top dose activation, negative = inhibition, most hits filed as activators; Huh7 Rab9 promoter-luciferase reporter, luminescence, 24 h; 320,000 compounds, 2.8% hits; further: % of control where 0% means no effect; nearly all actives have a fitted effect of over 60% in size
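Luminescence read-out: Huh7 cells stably expressing Rab9-luciferase, treated 24 h with compound at 37 °C, then lysed with luciferase reagent for 10 min at ambient before reading.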
KinaseGlo FLuc: Kinase-Glo luciferase inhibition (counter-screen); Potency, µM (top dose mostly 38.3 µM), inactives show at the highest dose activity change, negative = inhibition, actives largely listed as inhibitors; 200,000 compounds, 0.28% hits; AID 1379; Q27757; Kinase-Glo luciferase, ATP luminescence, 8 min; further: on the % scale 0 is the no-effect control and ±100 the full control effect; nearly all actives have a fitted effect of over 60% in size
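Recombinant Kinase-Glo luciferase, 10 uM ATP (linear range), luciferin; imidazole pH 7.2 / KCl / MgCl2 / Tween / BSA buffer; 8 min RT; luminescence.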
ELG1 genotoxic: induces genotoxicity in HEK293T cells with luciferase-tagged ELG1; Potency, µM (titrated, usually from 46 µM), inactives show top-dose activity change, positive = activation, actives largely listed as activators; 330,000 compounds, 1.3% hits; HEK293T ELG1-luciferase reporter, luminescence, 16 h; AID 504466; further: % of control where 0% means no effect; nearly all actives have a fitted effect of over 60% in size
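Quantitative HTS format in 1536-well plates. HEK293T ELG1-luciferase reporter cells receive test compound and are incubated 16 hr at 37 °C, 5% CO2; ONE-Glo added, 30 min room temperature, then luminescence read.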
* = called active by the depositor; ? = inconclusive; nt = no result shown; [ ] = another dose, or the depositor's remark. The call rests on the fitted dose curve; in most records, active means well fitted curve in the direction sought with a large enough effect; inconclusive means small, poorly fitted or top-dose-only effect, or another doubt; inactive means no such curve, though single readings can be large; an effect the other way counts as inactive or inconclusive. Potency means the concentration at half of the fitted maximal effect.

SMILES	SMN2 splice enh	FLuc modulator	NPC1 prom act	Rab9 promoter act	KinaseGlo FLuc	ELG1 genotoxic
CC1=C2C(=COC(C)C2C)C(=O)C(C(=O)O)=C1O (configuration not stated)	7.3%	nt	nt	nt	-2.5%	nt
Cc1ccc(S(=O)(=O)CC(=O)Nc2ccccn2)cc1	nt	0.6%	-0.7%	4.4%	nt	-1.6%
CCCOc1ccc(/C=N/NC(=O)c2ccc(Cn3cc([N+](=O)[O-])cn3)o2)cc1	-4.7%	2.39µM*	23.4%	?	-2.4%	?
CNC(=O)c1ccc(-c2nc(-c3ccccc3)cs2)cc1	15.8µM*	9.53µM*	?	3.98µM*	-0.7%	?
COc1ccc(NC(=S)NC(=O)/C=C/c2ccco2)c(OC)c1	nt	-0.7%	2.2%	2.3%	nt	-1.7%
COc1ccc(-n2nc([N+](=O)[O-])c(=NCCC3=CCCCC3)n2O)cc1	?	?	?	3.55µM*	0.9%	?
S=C(NCCCN1CCOCC1)Nc1ccc(-c2nc3ccccc3[nH]2)cc1	-14.4%	?	21.2%	27.3%	-1.8%	-1.1%
O=C(NNc1ccc([N+](=O)[O-])cc1)Nc1ccccc1	nt	21.3µM*	3.0%	-0.5%	nt	3.2%
Cc1ccc(C2CC(c3ccco3)n3ncnc3N2)cc1 (configuration not stated)	-3.5%	-4.2%	3.6%	-8.9%	2.0%	-0.5%
Cc1cccc2sc(NC(=O)CCNS(=O)(=O)c3cccs3)nc12	0.9%	-0.6%	-10.1%	5.1%	-2.5%	-7.9%
O=c1c2ccccc2oc2cc(-c3ccc(CN4CCOCC4)cc3)ccc12	nt	6.75µM*	2.24µM*	?	nt	-10.0%
CCc1ccc(-c2nc(SCC(=O)c3c(N)n(C4CC4)c(=O)[nH]c3=O)n[nH]2)cc1	nt	2.13µM*	14.3%	26.9%	nt	-0.6%
O=C(Nc1cnc2sccn2c1=O)c1ccccc1Cl	22.5%	15.1µM*	1.58µM*	?	?	18.4µM*
CCCCn1c(N)c(NCc2ccccc2)c(=O)[nH]c1=O	11.5%	-6.1%	1.9%	-2.7%	-3.3%	0.4%
COc1cccc(NC(=O)C(CCSC)NC(=O)C2CCC(C)CC2)c1 (configuration not stated)	-3.2%	-0.6%	nt	nt	nt	nt
CCOC(=O)c1cc(-c2ccc(OC)cc2)n(CCC(=O)NC2CCCCC2)c1C	nt	-9.5%	nt	nt	nt	nt
CCc1nnc(NC(=O)CSc2ccc(-c3ccc(C)cc3)nn2)s1	?	2.39µM*	?	?	-10.1%	?
C=C(C)CN(CC)C(=O)CCc1nnc(CCCc2ccccc2)o1	nt	12µM*	3.55µM*	3.16µM*	nt	?
O=C(O)c1ccc(COc2ccccc2Cl)cc1	11.8%	21.3µM*	13.9%	23.7%	1.9%	2.3%
CSC1=NSC2=NC(=O)/C(=C\c3cccs3)C(=N)N12	0.501µM*	9.53µM*	3.55µM*	1.41µM*	-11.4%	?
CCn1c2ccccc2c2cc(/C=N/NC(=O)c3ccccc3C)ccc21	-71.9%	?	-21.6%	-15.7%	-1.1%	?
Cc1cc(C(=O)CSC(=S)SC(C)(C)C)ccc1Cl	-9.2%[9.22 µM]	nt	nt	nt	-2.2%[7.66 µM]	nt
COc1ccc(-n2ncc3c(NCc4cccnc4)ncnc32)cc1	nt	6.75µM*	1.26µM*	1µM*	nt	?
NC1=NN=C(c2ccc3c(c2)OCCO3)CS1	2.51µM*	5.36µM*	1µM*	0.562µM*	?	-8.9%
Cc1ccc(NC(=O)Cn2c(=O)n(Cc3ccccc3)c(=O)c3c(C)c(C)sc32)c(C)c1	-13.0%	-0.7%	nt	nt	nt	nt
SMILES	SMN2 splice enh	FLuc modulator	NPC1 prom act	Rab9 promoter act	KinaseGlo FLuc	ELG1 genotoxic
O=C(NC1=NCCS1)c1sc2cc(Cl)cc(Cl)c2c1Cl	-3.0%	-13.3%	-0.4%	2.3%	-1.0%	3.0%
CC(=O)N1N=C(c2ccc(C)cc2)OC1c1ccc(Br)cc1 (configuration not stated)	nt	-3.0%	-0.5%	9.2%	-1.9%	-3.3%
Cc1cc(Br)ccc1NC(=O)CCS(=O)(=O)c1cccc2nsnc12	0.2%	-9.6%	nt	nt	nt	nt
Cc1cc(C(=O)COC(=O)c2ccc(NC(=O)CC#N)cc2)c(C)n1-c1ccc(OC(F)F)cc1	nt	nt	nt	nt	nt	-3.6%
Cc1cc(N)n(-c2ccccc2)n1	-0.4%	-0.1%	2.1%	3.2%	-4.6%	1.1%
O=C(c1ccccc1Cl)n1nc(-c2cccnc2)nc1NCc1ccc(F)cc1	-2.9%	-3.2%	nt	nt	nt	nt
COc1ccc(OC)c(-c2cc(C(=O)NC(C)c3ccccc3)no2)c1 (configuration not stated)	-7.2%	-6.6%	nt	nt	nt	nt
O=C(O)/C=C/c1ccc(S(=O)(=O)Nc2ccccc2C(=O)Nc2ccc(F)cc2)cc1	nt	12µM*	-1.0%	1.9%	nt	7.6%
Cc1ccccc1C1C(=O)c2ccccc2C1=O	nt	-1.3%	-5.0%	7.0%	nt	-5.2%
Cc1ccc(-n2[nH]c(C)c(/C=C3/C=Nc4ccccc43)c2=O)cc1C	17.8µM*	-2.0%	15.7%	-1.4%	-0.5%	12.0%
O=C(COc1ccccc1)N1CCCCCCC1	nt	0.3%	1.1%	-1.6%	nt	2.2%
COc1ccc(/C=N/S(=O)(=O)c2cccs2)cc1	-12.4%	-0.7%	-0.2%	-1.8%	-6.2%	-2.9%
Cc1cccc(Cc2nnc(CCC(=O)N(C)CCc3ccccc3)o2)c1	nt	7.57µM*	3.55µM*	3.98µM*	nt	18.3µM*
Cc1cccc(NC(=O)c2cn(-c3ccccc3)nc2-c2ccccc2)c1C	nt	-7.8%	nt	nt	nt	nt
O=C(OCC(F)(F)F)c1cccc(COc2ccc3ccccc3c2)c1	0.447µM*	3.38µM*	1µM*	?	-2.0%	?
Cc1cc(NC(=O)CCNS(=O)(=O)c2ccc3c(c2)CCCC(=O)N3)ccc1Br	nt	-3.4%	nt	nt	nt	nt
Oc1oc(-c2ccco2)nc1C=Nc1ccccc1	nt	-4.9%[2.3 µM]	-2.2%	11.0%	4.3%	0.0%
CCN(CCO)c1ccc(N=Nc2cc(C)[nH]n2)cc1	nt	0.269µM*	?	?	nt	?
Cc1csc(NC(=O)c2ccc(OCC3CCCO3)cc2)n1 (configuration not stated)	1.41µM*	5.36µM*	?	0.447µM*	-15.0%	-6.8%
COc1cc2c(cc1NC(=O)CSCC(=O)O)oc1ccccc12	8.6%	21.3µM*	11.9%	-0.8%	-2.7%	-1.1%
Cn1c2ccccc2c(=O)c2ccc(F)cc21	nt	-5.9%	-0.7%	4.3%	nt	15.9%
CC(=O)Nc1nonc1-c1nnc(SCC(=O)N(C)c2ccccc2)n1C	nt	-6.2%	nt	nt	nt	nt
CCn1cc(Br)c(C(=O)Nc2ccc(Cl)c(Cl)c2)n1	?	?	?	3.55µM*	3.0%	?
O=C(CCc1nc(-c2ccccc2F)no1)Nc1cccc(C(F)(F)F)c1	-26.9%	?	nt	nt	nt	nt
COc1ccccc1C(=O)N/N=C/c1c[nH]c2ccccc12	nt	16.9µM*	18.8%	12.5%	nt	5.0%
